Bioassay records (PubChem)
Only some compounds are listed: those with a hit (about 2.8% of all), similar ones and a draw of the others.
PG9 binder – PG9 antibody binding by small molecule; inhibition, % at 6.7 µM; AID 624416; TR-FRET gp120-PG9 antibody binding; 0.43% of 360,000 active; in the data active means inhibition above about 8.5%
KLK7 zymogen act – activators of human kallikrein-7 zymogen | P49862 | 0.9% of 370,000 active | purified proKLK7, EDANS-DABCYL substrate fluorescence; 100% is mature enzyme control, 0% vehicle | activation, % at 7 µM;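 active means activation above the mean of all tested compounds plus 3 SD, computed per campaign excluding outliers beyond control limits, cut at about 13% in these data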
PP5 primary – blocks human protein phosphatase 5 activity | AID 1987 | 0.18% of 320,000 active | inhibition, % at 6.7 µM | P53041 | purified PP5c, OMFP substrate fluorescence;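 active means inhibition above the campaign's mean inhibition across all tested compounds plus 3 SD, cut at about 9.5% in these data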;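 further: 0% = DMSO only and 100% = 100 µM cantharidin control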
Target sequence (P53041 whole entry, looked up): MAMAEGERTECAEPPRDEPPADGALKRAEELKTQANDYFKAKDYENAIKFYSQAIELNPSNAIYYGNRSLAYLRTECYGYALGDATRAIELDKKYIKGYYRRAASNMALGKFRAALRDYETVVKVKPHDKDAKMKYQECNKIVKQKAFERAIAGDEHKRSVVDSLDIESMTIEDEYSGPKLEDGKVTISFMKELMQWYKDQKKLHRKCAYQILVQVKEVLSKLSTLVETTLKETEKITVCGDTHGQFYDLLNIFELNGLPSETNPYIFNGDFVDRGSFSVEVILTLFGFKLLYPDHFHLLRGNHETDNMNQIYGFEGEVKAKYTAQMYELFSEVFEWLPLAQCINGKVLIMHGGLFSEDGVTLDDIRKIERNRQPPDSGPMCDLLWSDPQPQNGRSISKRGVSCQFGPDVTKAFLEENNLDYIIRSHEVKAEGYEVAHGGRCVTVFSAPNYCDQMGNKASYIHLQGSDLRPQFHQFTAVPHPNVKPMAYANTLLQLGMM
JMJD2C inh – inhibitors of human GASC-1 (JMJD2C) demethylase | Q9H3R0 | GST-JMJD2C(1-420) H3K9me3 demethylation, DELFIA europium | inhibition, % at 2.35 µM | 0.069% of 330,000 active | AID 2099;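 active means more than half of a compound's replicate wells show inhibition beyond 50%, single wells judged on their own value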;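 further: signal counts dimethyl H3K9 product captured on neutravidin plate; 0% = median of DMSO wells and 100% = 0.3 times that DMSO median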
NR1D1 modulator – Rev-erb alpha (human) modulation; P20393; Rev-erbα–FITC-DNA binding, fluorescence polarization, 90 min; activity, % at 10 µM; 0.79% of 370,000 active; AID 1259318;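 active means activity above about 14%, limit read from the data; passing the limit was not always enough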;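 further: 0% = DMSO wells with 35 nM protein and 100% = DMSO wells with 750 nM protein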
PP1 inh – counter-screen for PP5 inhibitors: inhibitors of human PP1-alpha; P62136; purified PP1alpha, OMFP fluorescence; inhibition, % at 6.7 µM; 0.9% of 320,000 active; AID 2235;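 active means inhibition above the mean inhibition of all tested compounds plus 3 SD, computed separately for each screening campaign, cut at about 15% in these data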
PP1 confirm – confirmation of human PP1 phosphatase inhibitors | 52% of 1,900 active | inhibition, % at 6.7 µM | purified PP1alpha, OMFP substrate fluorescence | shares compounds with PP1 inh;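 active means mean PP1 inhibition above a set limit taken from the earlier primary screen, cut at about 15% in these data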
PP5 inh counter – PP5 phosphatase inhibition, counter-screen for PP1 inhibitors; shares compounds with PP1 inh; purified PP5c, OMFP fluorescence; inhibition, % at 6.7 µM; 4% of 1,900 active;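 active means mean PP5 inhibition over triplicate wells above about 9.5% taken from the earlier PP1 screen, limit read from the data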
The depositor's hits bear a star; ! = not active in a repeat.

How did CCOc1ccc(CNC(=O)CCn2c(=O)oc3ccccc32)cc1 do in these assays?
PG9 binder: 0; KLK7 zymogen act: 0; PP5 primary: 3; JMJD2C inh: -5; NR1D1 modulator: 3; PP1 inh: 23*; PP1 confirm: -4; PP5 inh counter: -4

Results for COc1ccccc1N1CCN(C(=O)c2ccc3c(c2)nc(C)n3-c2cc(OC)c(OC)c(OC)c2)CC1 ?
KLK7 zymogen act: 0; NR1D1 modulator: -6

How did O=C(Nc1nnc(C2CC2)o1)c1ccc(S(=O)(=O)N2CCCCC2)cc1 do in these assays?
PG9 binder: -2; KLK7 zymogen act: -1; PP5 primary: 1; JMJD2C inh: 11; NR1D1 modulator: -1; PP1 inh: 20*; PP1 confirm: 8; PP5 inh counter: 0

How did CCCC(=O)OC[C@H]1CN(C2CCCC2)S(=O)(=O)c2c(Oc3ccc(F)cc3)cccc2O1 do in these assays?
PG9 binder: 1; KLK7 zymogen act: 0; NR1D1 modulator: 3

What do the screens show for `CCCCN(CC)S(=O)(=O)c1ccc(C(=O)Nc2nnc(-c3cccs3)o2)cc1`?
PP5 primary: 9; JMJD2C inh: 7; PP1 inh: 26*; PP1 confirm: 18*; PP5 inh counter: 0

Results for Cc1cc(C)cc(NC(=S)NCC2CCN(C(C)c3ccccc3)C2)c1 (stereo not drawn) ?
PG9 binder: 0; KLK7 zymogen act: 0; PP5 primary: 5; JMJD2C inh: -11; NR1D1 modulator: -8; PP1 inh: -2

What do the screens show for `O=C(Nc1ccc(N2C(=O)CC(c3ccccc3)C2=O)c(Cl)c1)c1ccccn1` (stereo not drawn)?
NR1D1 modulator: 6

What do the screens show for `COc1ccc(NC(=O)Nc2cc(NC(=O)Nc3ccc(OC)cc3)c(C)nc2C)cc1`?
PG9 binder: -1; KLK7 zymogen act: 0; PP5 primary: 3; JMJD2C inh: 7; NR1D1 modulator: 5; PP1 inh: 18*; PP1 confirm: 21*; PP5 inh counter: -2

How did CCOC(=O)C1(C)C=C(Nc2ccccc2)C(=O)N1c1ccccc1 (stereo not drawn) do in these assays?
PG9 binder: -1; KLK7 zymogen act: 0; PP5 primary: 1; JMJD2C inh: -31; NR1D1 modulator: 5; PP1 inh: 29*; PP1 confirm: 1; PP5 inh counter: -2

Results for Cc1ccc(NC(=O)COc2cccc(/C=C3\SC(=S)N(CCC(=O)O)C3=O)c2)cc1Cl ?
PG9 binder: 1; KLK7 zymogen act: 0; PP5 primary: 1; JMJD2C inh: 8; NR1D1 modulator: -2; PP1 inh: 39*; PP1 confirm: 14; PP5 inh counter: 4

Results for COc1cccc(N(C(=O)CS(=O)CC(=O)Nc2ccc(F)cc2)C(C(=O)NC2CCCCC2)c2cccs2)c1 (stereo not drawn) ?
PG9 binder: -1; KLK7 zymogen act: 0; PP5 primary: 1; JMJD2C inh: 3; NR1D1 modulator: 0; PP1 inh: 20*; PP1 confirm: 28*; PP5 inh counter: 0

How did Cc1nc(SCc2nc3ccc(F)cc3[nH]2)c2oc3ccccc3c2n1 do in these assays?
PG9 binder: -10; KLK7 zymogen act: 0; NR1D1 modulator: -3

Results for Cc1ccc(C(=O)Nc2nc(-c3ccccn3)cs2)s1 ?
PG9 binder: -3; KLK7 zymogen act: 0; PP5 primary: 5; JMJD2C inh: 6; NR1D1 modulator: 2; PP1 inh: 34*; PP1 confirm: 32*; PP5 inh counter: -1

Results for CC(=O)OC[C@H]1O[C@H](C#Cc2ccc(C(C)(C)C)cc2)C=C[C@H]1OC(=O)Nc1ccccc1 ?
PG9 binder: -3; KLK7 zymogen act: -1; NR1D1 modulator: 1

What do the screens show for `NS(=O)(=O)c1ccc(NC(=O)CSc2nnc(-c3cccs3)o2)cc1`?
KLK7 zymogen act: 1; NR1D1 modulator: -4

How did Cc1cccc(C)c1NC(=O)CNC(=O)c1ccc(NS(=O)(=O)c2ccc3[nH]c(=O)[nH]c3c2)cc1 do in these assays?
PG9 binder: 1; KLK7 zymogen act: 0; PP5 primary: -1; JMJD2C inh: 15; NR1D1 modulator: 5; PP1 inh: 93*; PP1 confirm: 0; PP5 inh counter: -3

What do the screens show for `CCc1ccc(C2C(C#N)=C(N)SC(N)=C2C#N)cc1`?
PG9 binder: -1; KLK7 zymogen act: 0; PP5 primary: 2; JMJD2C inh: 2; NR1D1 modulator: 5; PP1 inh: 1

What do the screens show for `N[C@@H](CS)C(=O)O`?
NR1D1 modulator: 0

How did O=C(NCc1ccco1)c1nc2c(nnn2Cc2cccc(Cl)c2)c(=O)[nH]1 do in these assays?
PG9 binder: 3; KLK7 zymogen act: 0; PP5 primary: 0; JMJD2C inh: -3; NR1D1 modulator: -1; PP1 inh: 11

How did COC(=O)c1sc(N2C(=O)C(O)=C(C(=O)c3ccc(C)o3)C2c2ccc([N+](=O)[O-])cc2)nc1C (stereo not drawn) do in these assays?
PG9 binder: -1; KLK7 zymogen act: -1; PP5 primary: 1; JMJD2C inh: 3; NR1D1 modulator: -1; PP1 inh: 43*; PP1 confirm: 29*; PP5 inh counter: -1

Results for COc1cccc(/C=N/Nc2ncnc3scc(-c4ccccc4)c23)c1O ?
PG9 binder: -1; KLK7 zymogen act: -4; PP5 primary: 4; JMJD2C inh: 9; NR1D1 modulator: 2; PP1 inh: 26*; PP1 confirm: 32*; PP5 inh counter: 6

What do the screens show for `N[C@@H](Cc1cc(I)c(Oc2ccc(O)c(I)c2)c(I)c1)C(=O)O`?
PG9 binder: 0; KLK7 zymogen act: 0; PP5 primary: 1; JMJD2C inh: -11; NR1D1 modulator: -2; PP1 inh: 28*!; PP1 confirm: 15; PP5 inh counter: -6

How did O=C(NCc1ccco1)c1ccc(Cn2c(=O)c3ccccc3n(Cc3ccc(Cl)cc3)c2=O)cc1 do in these assays?
PG9 binder: 1; KLK7 zymogen act: -1; PP5 primary: 1; JMJD2C inh: 12; NR1D1 modulator: 7; PP1 inh: 9

Results for Cc1ccc(-c2nnc(SCC(=O)N/N=C/c3ccc(C)s3)n2-c2ccc(C)cc2)cc1 ?
PG9 binder: 1; KLK7 zymogen act: 1; PP5 primary: 6; JMJD2C inh: -4; NR1D1 modulator: -1; PP1 inh: 20*; PP1 confirm: 6; PP5 inh counter: -1
